In patent US20090232783, “Method for Regulating Production of Hemoglobin Beta Chains” (published 2009):

target: Nuclear ferritin-H (K562 nuclear extract, crude or heat/proteinase K enriched) (Homo sapiens, UniProt P02794 P02794:2-183); experiment: competition; 20-fold greater competitor concentration than wt needed for 50% inhibition; 1000-fold vs 50-fold excess; settings: protein: extract; dsDNA, one strand shown
Protocol: Gel mobility shift assays. Gel retardation assays (i.e., gel shifts) were used to determine DNA binding of the extract proteins to the Rsa I (95 bp) fragment and synthetic oligonucleotides (Berg et al., (1989) Nucleic Acids Res 17, 8833-52; Fried & Crothers (1981) Nucleic Acids Res 9, 6505-25). Each reaction contained 0.5-2 ng of DNA, 1.0-5.0 ug of extract protein, 1.0-5.0 ug of poly dI:poly dC, 100 mM KCl, and binding buffer (Berg et al., (1989) Nucleic Acids Res 17, 8833-52). Unlabeled competitor oligonucleotides ranged from 15- to 2000-fold molar excess and were included in the reaction mixture with the probe before adding protein. Gels used for retardation assays were 4%, 5%, or 6% acrylamide and the running buffer was low ionic strength TAE (Berg et al., (1989) Nucleic Acids Res 17, 8833-52).
Definition of the binding site with competition gel shifts. To further localize the binding of ferritin, the 37 bp oligonucleotide was mutated in different places, replacing six nucleotides at a time with all A's, all C's, or all G's, with complementary nucleotide replacements in the opposing strand (FIG. 4A). A competition gel shift assay was done with the partially purified protein from heated K562 nuclear extract, in which each of the unlabeled mutant oligos as well as the native sequence was competed against the 32-P-labeled native sequence for binding.

Sequence | binding signal [fold]
AACTCCTAAGCAAAAAACAGAAGAGCCAAGGACAGGT | 20
